The supplement of paper PMC8975748
Counter-ions that a name gives are not always drawn.

tested on: Saccharomyces cerevisiae BY4741 SeMeCo community; assay: z-score of subpopulation abundance vs DMSO median, subpopulation auxotrophic for HM; higher = larger share of this subpopulation than in DMSO controls; conditions: 10 µM; 24 h; SM minimal medium; subpopulation (auxotrophy): HM
Method: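 Fluorescent four-plasmid SeMeCo (self-establishing metabolically cooperating S. cerevisiae BY4741 community; plasmids pH-mRuby2, pL-mWasabi, pU-eCFP, pM-TagRFP657) was grown 24 h in minimal SM medium with each Selleck FDA-approved drug at 10 µM in 384-well plates. Cells were fixed and imaged by high-content confocal microscopy. For each auxotrophic subpopulation (and the prototroph), a z-score gives the deviation from the DMSO vehicle-control population median.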

Row | Structure (SMILES) | z-score of subpopulation abundance
1 | Cc1cc(O)ccc1Cl [Chlorocresol] | -0.29
2 | CCOC(=O)Nc1ccc(NCc2ccc(F)cc2)cc1N [Retigabine] | 0.58
3 | O=c1[nH]c2ccccc2n1CCCN1CCC(n2c(=O)[nH]c3cc(Cl)ccc32)CC1 [Domperidone] | 0.27
4 | CC[C@@H](C(N)=O)N1CCCC1=O [Levetiracetam] | -0.1
5 | COc1ccc(C(CN(C)C)C2(O)CCCCC2)cc1 (stereo not given) [Venlafaxine] | -0.77
6 | C=CN1CCCC1=O.II [Povidone iodine] | 1.1
7 | COc1cc2c(cc1OC)C1CC(=O)C(CC(C)C)CN1CC2 (stereo not given) [Tetrabenazine (Xenazine)] | 0.63
8 | CN1[C@@H]2C[C@@H](OC(=O)[C@H](CO)c3ccccc3)C[C@H]1[C@@H]1O[C@@H]12 [Scopolamine HBr] | -0.93
9 | CNC1CC(N)C(O)C(OC2OC(CO)C(O)C3OC4(OC(C(N)CO)C(O)C(O)C4O)OC23)C1O (stereo not given) [Hygromycin B] | -1.16
10 | CCN(C)C(=O)Oc1cccc([C@H](C)N(C)C)c1 [Rivastigmine Tartrate] | -1.12
11 | Cn1cc(C2=C(c3cn(C4CCN(Cc5ccccn5)CC4)c4ccccc34)C(=O)NC2=O)c2ccccc21 | -1.56
12 | N[C@@H]1C[C@H]1c1ccccc1 [Tranylcypromine (2-PCPA) HCl] | -0.71
13 | CC(=O)OCC1=C(C(=O)O)N2C(=O)C(N)C2SC1 (stereo not given) [7-Aminocephalosporanic acid] | -0.48
14 | CCCCCCCCCCCCCCCC[n+]1ccccc1 [Cetylpyridinium Chloride] | 12.4
15 | CN(C)[C@@H]1C(=O)C(C(N)=O)=C(O)[C@@]2(O)C(=O)C3=C(O)c4c(O)cccc4[C@@](C)(O)[C@H]3C[C@@H]12 [Tetracycline HCl] | 0.72
16 | CC(NC(C)(C)C)C(=O)c1cccc(Cl)c1 (stereo not given) [Amfebutamone (Bupropion) HCl] | -0.38
17 | CN1C(=O)COc2c(C(=O)NC3CN4CCC3CC4)cc(Cl)cc21 (stereo not given) [Azasetron HCl] | 0.88
18 | Nc1nc(N)nc(NC2CC2)n1 [Cyromazine] | 0.9
19 | CN(C)[C@@H]1C(=O)C(C(N)=O)=C(O)[C@@]2(O)C(=O)C3=C(O)c4c(O)ccc(Cl)c4[C@@](C)(O)[C@H]3C[C@@H]12 [Chlortetracycline HCl] | -0.67
20 | C=CC[C@]1(O)CC[C@H]2[C@@H]3CCC4=CC(=O)CCC4=C3C=C[C@@]21C [Altrenogest] | -0.25

Row | Structure (SMILES) | z-score of subpopulation abundance
21 | CN1[C@@H]2CC[C@H]1C[C@@H](OC(=O)C(CO)c1ccccc1)C2 (stereo not given in full) [Atropine sulfate monohydrate] | -0.85
22 | O=C(O[C@H]1C[N+]2(CCCOc3ccccc3)CCC1CC2)C(O)(c1cccs1)c1cccs1 [Aclidinium Bromide] | -0.01
23 | CN(C)C(=O)Oc1cccc([N+](C)(C)C)c1 [Neostigmine Bromide] | -0.54
24 | Cc1cc(C(C#N)c2ccc(Cl)cc2)c(Cl)cc1NC(=O)c1cc(I)cc(I)c1O (stereo not given) [Closantel] | -0.13
25 | Oc1cc(Cl)ccc1Oc1ccc(Cl)cc1Cl [Triclosan] | -1.82
26 | COc1ccc2[nH]cc(CCN)c2c1 [5-Methoxytryptamine] | -0.25
27 | O=c1cccc2n1C[C@@H]1CNC[C@H]2C1 [Cytisine] | 0.02
28 | COC(=O)C1=CCCN(C)C1 [Arecoline HBr] | 0.08
29 | CN1[C@@H]2CC[C@H]1C[C@@H](OC(=O)[C@H](CO)c1ccccc1)C2 [Hyoscyamine] | -0.73
30 | COc1ccc2c3c([nH]c2c1)C(C)=NCC3 [Harmaline] | 3.18
31 | C=CCN1C[C@H](C(=O)N(CCCN(C)C)C(=O)NCC)C[C@@H]2c3cccc4[nH]cc(c34)C[C@H]21 [Cabergoline] | -0.83
32 | CC1(C)SC2C(N)C(=O)N2C1C(=O)O (stereo not given) [6-Aminopenicillanic acid] | 0.18
33 | Nc1ccncc1 [4-Aminopyridine] | 0.26
34 | CCCN1C[C@H](CSC)C[C@@H]2c3cccc4[nH]cc(c34)C[C@H]21 [Pergolide Mesylate] | -0.36
35 | C#C[C@]1(O)C=C[C@H]2[C@@H]3CCC4=CC(=O)CC[C@@H]4[C@H]3CC[C@@]21CC [Gestodene] | 0.34
36 | CN(C)[C@@H]1C(=O)C(C(N)=O)=C(O)[C@@]2(O)C(=O)C3=C(O)c4c(O)cccc4[C@@](C)(O)[C@H]3[C@H](O)[C@@H]12 [Oxytetracycline Dihydrate] | -0.75
37 | COc1ccc(C=O)cc1 [p-Anisaldehyde] | -0.95
38 | C[CH2][Hg][S]c1ccccc1C(=O)[O-].[Na+] [Thimerosal] | 22.6
39 | NCCc1c[nH]c2ccc(O)cc12 [Serotonin HCl] | 0.16
40 | NCC(O)c1ccc(O)cc1 (racemic) [(+,-)-Octopamine HCl] | -0.78
